Cruzain Triton = cruzain (T. cruzi) inhibition with detergent. P25779. purified cruzain, Z-FR-AMC fluorescence, 0.01% Triton. Potency, µM, most hits filed as inhibitors. actives 0.43% (n = 200,000); note: nearly all actives have a fitted effect of over 40% in size
Target sequence (P25779 123-467 limits assumed): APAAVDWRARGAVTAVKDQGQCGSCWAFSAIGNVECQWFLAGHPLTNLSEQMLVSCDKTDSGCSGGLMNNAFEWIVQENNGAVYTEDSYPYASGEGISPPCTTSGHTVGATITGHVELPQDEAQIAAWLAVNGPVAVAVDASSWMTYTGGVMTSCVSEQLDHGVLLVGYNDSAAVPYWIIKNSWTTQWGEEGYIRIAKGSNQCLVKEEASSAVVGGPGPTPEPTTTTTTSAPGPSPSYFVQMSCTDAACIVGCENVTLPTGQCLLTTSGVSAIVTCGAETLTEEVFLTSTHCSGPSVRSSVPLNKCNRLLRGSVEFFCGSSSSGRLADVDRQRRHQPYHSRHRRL
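Detergent-containing arm of a paired screen for aggregation-based inhibition: 0.01% Triton X-100 present. Cruzain at 1.5 nM cleaved 2 uM Z-FR-AMC at pH 5.5 with 5 mM DTT; AMC fluorescence gain over 60 s measured activity.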
Cruzain inh noDet = blocks cruzain activity in detergent-free assay; P25779; purified cruzain, Z-FR-AMC fluorescence, no detergent; Potency, µM, actives largely listed as inhibitors; actives 2.3% (n = 200,000); AID 1476; note: nearly all actives have a fitted effect of over 40% in size
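Detergent-free condition (0.00005% Triton X-100) in acetate buffer pH 5.5 with DTT. 1.5 nM enzyme and compound were pre-mixed 15 min, then 2 uM Z-FR-AMC substrate added; reaction progress from fluorescence change between first and third reads (60 s).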
Each line names hits and unclear results; the compound was inactive in the other large screens; ! = repeats disagree. Compounds with a hit are over-represented: about 2.4% of the library has one in this group of screens. Calls come from the whole dose curve; as a rule, active = well fitted curve in the direction sought with a large enough effect; inconclusive = small, poorly fitted or top-dose-only effect, or another doubt; inactive = no such curve, though single readings can be large; an effect the other way counts as inactive or inconclusive.

c1ccc2c(c1)CCN2CCN1CCc2ccccc21	Cruzain inh noDet 10µM
C=CCOC(=O)N[C@H](/C(C(=O)OC)=C(\C)NCc1ccccc1)c1ccc(C)cc1	none
CCc1ccc(N2C(=O)CS(=O)(=O)C23C(=O)N(Cc2ccccc2)c2ccccc23)cc1 (configuration not stated)	Cruzain inh noDet 2.5µM
CSc1nc2c(c(=O)[nH]1)C(c1cccs1)C1=C(CCCC1=O)N2 (configuration not stated)	none
CCCCC(=O)Nc1ccc(C(=O)Nc2ccc(OC)cc2[N+](=O)[O-])cc1	Cruzain inh noDet 15.8µM
COc1cccc(-n2c(=O)c3sc4ccccc4c3n(CC(=O)NC3CCCCC3)c2=O)c1	Cruzain inh noDet inconclusive
O=C1C=C(Nc2ccc(Cl)cc2)C(=O)N1c1ccc(Cl)cc1	Cruzain inh noDet 6.31µM
Cc1cccc(NC(=O)CSc2nc3ccc(NC(=O)COc4ccc(Cl)cc4)cc3s2)c1	Cruzain inh noDet 7.94µM
COc1ccc(-c2[nH]n(-c3ccc([N+](=O)[O-])cc3)c(=O)c2C=NCc2ccncc2)cc1	Cruzain inh noDet inconclusive
N#Cc1c(C(F)(F)F)cc(-c2cccs2)nc1SCc1cccnc1	Cruzain Triton 32µM, Cruzain inh noDet inconclusive
Cc1ccc(N2C(=O)/C(=C/c3cccnc3)SC2=S)cc1	Cruzain inh noDet inconclusive
COc1cccc(/C=N/NC(=O)c2cc(-c3cccn3C)n[nH]2)c1	Cruzain inh noDet 25µM
Cc1cc(OCc2ccc(C(=O)NN=C3CCCC3)cc2)ccc1Cl	Cruzain inh noDet inconclusive
COc1ccc(CCC(=O)N2CCc3c([nH]c4ccccc34)C2c2ccc(F)cc2)cc1 (configuration not stated)	Cruzain inh noDet inconclusive
Cc1ccc2[nH]c(=O)c(CN(Cc3ccc4c(c3)OCO4)Cc3nnnn3Cc3ccco3)cc2c1	none
CCN(CC)c1ccc2cc(-c3nc(-c4ccc(Cl)cc4Cl)cs3)c(=O)oc2c1	none
CCn1c(=O)c2cc(C(=O)Nc3cc(C)c(Cl)cc3OC)sc2c2ccccc21	none
COc1ccc(-c2cc(C(F)(F)F)nc(SCCC(=O)Nc3cccc(O)c3)n2)cc1	none
CC1(C)S[C@@H]2[C@H](NC(=O)COc3ccccc3)C(=O)N2[C@H]1C(=O)O	none
Clc1ccc(Cl)c(Nc2ccnc(SCc3ccccc3)n2)c1	none
O=C(O)[C@@H](O)[C@@H](O)C1[O][Sb][O][C@@H]1CO (some centres not stated)	none
COc1cc2oc(=O)cc(-c3ccc(-c4ccc(C#N)cc4)cc3)c2c(OC)c1OC	Cruzain inh noDet 35µM
COc1cccc(N2CCN(Cc3nnc(-c4ccc5c(c4)OCO5)o3)CC2)c1	none
CC1=C(C(=O)OCc2ccc(C)cc2)C(c2cccc(F)c2F)CC(=O)N1 (configuration not stated)	none
Cc1nc(S(=O)(=O)c2ccc(Cl)cc2)c(NCc2ccccc2)o1	Cruzain Triton inconclusive, Cruzain inh noDet 32µM
CN(C)S(=O)(=O)c1cc(NC(=O)CSc2nn(-c3ccc(Cl)cc3)c(=S)s2)ccc1Cl	Cruzain inh noDet 25.1µM
Clc1nnc(N/N=C/c2ccccc2)c2ccccc12	none
CC(C)(C)OC(=O)N/N=C/c1ccc(N2CCOCC2)s1	none
CCOC(=O)c1sc(NC(=O)CSc2nnnn2-c2ccccc2)c(C(=O)OCC)c1C	none
COc1ccc(/C=C/C(=O)Oc2ccc(/C=N/NC(=O)COc3c(C)cccc3C)cc2)cc1	Cruzain inh noDet 7.9µM
CCN(Cc1ccccc1)C(=O)c1cc2c(=O)[nH]c3ccc(C)cc3c2s1	none
CCCn1c(O)c(/C=C2\C=NN=C2c2ccccc2)sc1=S	none
Cc1ccc(CNC(=O)Cn2ccn(-c3ccc(C)c(C)c3)c(=O)c2=O)cc1	none
COc1ccc(CCNC(=O)c2cc3c(=O)n4cccc(C)c4nc3n(Cc3ccncc3)c2=N)cc1	none
S=C([S-])NCCNC(=S)[S-].[Zn+2]	Cruzain Triton 32µM, Cruzain inh noDet inconclusive
Fc1ccc(NC(=S)N/N=C/c2ccc(F)c(F)c2)c(F)c1	Cruzain inh noDet inconclusive
O=C(c1ccc2c(c1)N(Cc1ccccc1F)C(=O)c1ccccc1S2(=O)=O)N1CCc2ccccc21	none
COc1ccccc1NS(=O)(=O)c1ccc(N/N=C/c2c(C)nn(-c3ccccc3)c2N2CCCC2)c([N+](=O)[O-])c1	Cruzain inh noDet 3.2µM
O=C(CN1C(=O)CC(c2ccc(F)cc2)=Nc2ccccc21)NCc1ccccc1Cl	none
NC(=NC1C2CC3CC(C2)CC1C3)Nc1ccc(I)cc1 (configuration not stated)	none
O=C(/C=C/c1cccs1)Nc1ccc(N2CCOCC2)c(S(=O)(=O)Nc2ccccc2Cl)c1	Cruzain inh noDet 25µM
CCc1nnc(NC(=O)C(=O)c2cc(C)n(-c3ccccc3)c2C)s1	none
CN(C)C(=O)c1ccc(S(=O)(=O)NCc2ccccc2Cl)s1	none
CC1CCN(S(=O)(=O)c2ccc(NC(=O)Cn3nnc(-c4ccccc4)n3)cc2)CC1	Cruzain inh noDet inconclusive
O=C(Nc1ccc2oc(-c3ccc4ccccc4c3)nc2c1)c1ccc(Cl)c(Cl)c1	none
COc1ccc(C2Nc3ccccc3C(=O)N2Cc2ccco2)cc1COc1ccc(F)cc1 (configuration not stated)	Cruzain inh noDet 25.1µM
O=C1CC(SCc2nc3ccccc3[nH]2)C(=O)N1c1cccc(Cl)c1 (configuration not stated)	Cruzain inh noDet 16µM
CCCOc1ccc(NC(=O)C2CC(=O)N/C(=N/N=C(C)/C=C/c3ccc(N(C)C)cc3)S2)cc1 (configuration not stated)	Cruzain inh noDet 25µM
Cc1cc(Br)ccc1NC(=O)C1CCN(S(=O)(=O)c2ccc(Br)s2)CC1	none
Cc1nc(Nc2cccc(C(F)(F)F)c2)nc2c1C(=O)CC(C)C2 (configuration not stated)	Cruzain inh noDet 16µM
CC(=O)Nc1c(C)nn(-c2ccccc2)c1N1CCC(C(=O)NCc2cccc(Cl)c2)CC1	Cruzain inh noDet inconclusive
Oc1ccc(Cl)cc1-c1cc(-c2cccc(Br)c2)n[nH]1	Cruzain inh noDet 13µM
Cc1ccc(C(=O)CNc2cccc(Cl)c2)cc1	none
COc1ccc(C)cc1NC(=O)Nc1cccc(OCc2cc(=O)n3ccc(C)cc3n2)c1	none
Cn1nccc1C(=O)Nc1ccn(C23CC4CC(CC(C4)C2)C3)n1	none
CCn1c(=N)c(C(=O)NCc2ccccc2)cc2c(=O)n3cc(C)ccc3nc21	none
c1ccc(Nc2nc(N3CCCC3)nc(N3CCCC3)n2)cc1	none
O=C(CNC(=O)c1cccs1)OCC(=O)c1ccccc1	none
Cc1ccc(OCC(=O)Nc2cccc(OCc3cc(=O)n4cccc(C)c4n3)c2)cc1C	none
O[C@@](CCN1CCCCC1)(c1ccccc1)C1CCCCC1	none
CCOc1ccc(S(=O)(=O)N(C)c2ccc(OCC(=O)Nc3nc(-c4cc(OC)ccc4OC)cs3)cc2)cc1	Cruzain inh noDet 7.94µM
CCOc1ccc(C2NC(=O)c3sc(=S)n(-c4ccccc4)c3N2)cc1 (configuration not stated)	none
COCCn1c(=O)c(-c2cn(C)c3ccccc23)nc2cnc(OCc3ccccc3)nc21	none
O=C1NC(=S)N/C1=C/c1ccc(-c2c(Br)cc([N+](=O)[O-])cc2Br)o1	Cruzain inh noDet 20µM
Cc1ccc(CNC(=O)CSc2nc3ccccc3nc2Cc2ccc(C)cc2)cc1	none
CCc1nn2c(=O)cc(COC(=O)c3ccccc3NC(=O)COc3ccc(C)c(C)c3)nc2s1	none
O=[N+]([O-])c1ccc(N/N=C/c2c[nH]c3ccccc23)cc1	Cruzain inh noDet 25µM
O=c1c2sc3ccccc3c2n(Cc2ccc(F)cc2)c(=O)n1Cc1ccccc1	none
CCOC(=O)c1c(NC(=O)CSc2nc3ccccc3c(=O)n2-c2ccc(F)cc2)sc(C(C)=O)c1C	Cruzain inh noDet 7.9µM
C[C@H]1C(c2ccccc2)=NN(c2ccccc2)[C@@H]1CO	none
